The results in this text go back to PubChem BioAssay (NCATS).

Records with an inconclusive call do not appear. Activity calls are given as the source filed them. Calls come from the whole dose curve; as a rule, active = well fitted curve in the direction sought with a large enough effect; inconclusive = small, poorly fitted or top-dose-only effect, or another doubt; inactive = no such curve, though single readings can be large; an effect the other way counts as inactive or inconclusive.

Experiment [1] can be described thus: Primary qHTS for inhibitors of nuclear receptor binding SET domain protein 2 (NSD2) in an isogenic RCH-ACV NSD2 p.E1099K mutant (9B) (AID 1645876). Note: nearly all actives have a fitted effect of over 70% in size. Note: potency is the fitted concentration of half-maximal effect. The following applies: RCH-ACV NSD2 E1099K (9B) viability, CellTiter-Glo, 72 h; series mostly up to 44.9 µM.
Experiment [2] in a line: Primary qHTS for inhibitors of nuclear receptor binding SET domain protein 2 (NSD2) in an RCH-ACV wild type WT cells (2C) (AID 1645877). Note: nearly all actives have a fitted effect of over 70% in size. Note: potency is the fitted concentration of half-maximal effect. The settings on record: RCH-ACV (leukaemia line) NSD2 WT (2C) viability, CellTiter-Glo, 72 h; series mostly up to 44.9 µM. For orientation: qHTS replaces the single test concentration by a dilution series.
For experiment [3], the target named is Rap guanine nucleotide exchange factor 3 (Homo sapiens) (UniProt O95398). The experiment can be described thus: Confirmatory qHTS for agonist of cAMP-regulated guanine nucleotide exchange factor 3 (EPAC1) (AID 1645881).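 Note: EPAC1 catalysed release of BODIPY-GDP from Rap1B seen as fluorescence loss; nearly all actives have a fitted effect of over 75% in size.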 The following applies: EPAC1 Rap1B BODIPY-GDP exchange fluorescence, 100% = cAMP control response; series mostly up to 154 µM.
Experiment [4] addresses Rap guanine nucleotide exchange factor 4 (Homo sapiens) (UniProt Q8WZA2). The experiment can be described thus: Confirmatory qHTS for agonist of cAMP-regulated guanine nucleotide exchange factor 4 (EPAC2) (AID 1645884).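 Note: nucleotide exchange releases bodipy-GDP from Rap1 and this lowers its fluorescence; nearly all actives have a fitted effect of over 65% in size.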 The settings on record: EPAC2 GEF activity, Rap1B-BODIPY-GDP fluorescence, percent relative to cAMP agonist control; series mostly up to 154 µM.

Sequence of Rap guanine nucleotide exchange factor 4 (Homo sapiens) (Q8WZA2 whole entry, looked up): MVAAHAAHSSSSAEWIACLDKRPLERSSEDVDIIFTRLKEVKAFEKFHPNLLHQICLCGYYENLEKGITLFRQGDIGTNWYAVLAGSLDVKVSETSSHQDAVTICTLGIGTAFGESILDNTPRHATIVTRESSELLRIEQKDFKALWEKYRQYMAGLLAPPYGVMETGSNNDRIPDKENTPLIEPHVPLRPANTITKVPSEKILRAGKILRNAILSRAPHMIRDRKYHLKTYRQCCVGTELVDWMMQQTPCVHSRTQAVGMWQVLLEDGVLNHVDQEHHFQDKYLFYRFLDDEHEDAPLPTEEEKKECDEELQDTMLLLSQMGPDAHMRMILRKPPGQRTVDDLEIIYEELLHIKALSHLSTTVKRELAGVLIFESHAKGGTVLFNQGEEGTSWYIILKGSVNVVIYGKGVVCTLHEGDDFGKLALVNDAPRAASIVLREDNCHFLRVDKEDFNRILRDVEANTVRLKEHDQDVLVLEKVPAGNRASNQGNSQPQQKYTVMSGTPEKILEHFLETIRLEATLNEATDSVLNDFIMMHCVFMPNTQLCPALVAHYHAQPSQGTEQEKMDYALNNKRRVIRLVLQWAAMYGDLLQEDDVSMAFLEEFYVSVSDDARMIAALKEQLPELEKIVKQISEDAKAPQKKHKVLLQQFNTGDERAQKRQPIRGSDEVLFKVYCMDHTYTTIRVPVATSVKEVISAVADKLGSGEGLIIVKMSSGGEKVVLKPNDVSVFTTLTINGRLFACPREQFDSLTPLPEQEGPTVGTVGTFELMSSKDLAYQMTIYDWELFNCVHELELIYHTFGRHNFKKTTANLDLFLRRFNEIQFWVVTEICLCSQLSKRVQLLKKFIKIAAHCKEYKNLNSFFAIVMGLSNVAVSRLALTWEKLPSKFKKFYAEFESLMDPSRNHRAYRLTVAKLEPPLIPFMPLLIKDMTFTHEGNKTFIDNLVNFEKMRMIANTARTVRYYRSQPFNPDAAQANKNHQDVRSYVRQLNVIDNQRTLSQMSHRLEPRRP
Sequence of Rap guanine nucleotide exchange factor 3 (Homo sapiens) (O95398 whole entry, looked up): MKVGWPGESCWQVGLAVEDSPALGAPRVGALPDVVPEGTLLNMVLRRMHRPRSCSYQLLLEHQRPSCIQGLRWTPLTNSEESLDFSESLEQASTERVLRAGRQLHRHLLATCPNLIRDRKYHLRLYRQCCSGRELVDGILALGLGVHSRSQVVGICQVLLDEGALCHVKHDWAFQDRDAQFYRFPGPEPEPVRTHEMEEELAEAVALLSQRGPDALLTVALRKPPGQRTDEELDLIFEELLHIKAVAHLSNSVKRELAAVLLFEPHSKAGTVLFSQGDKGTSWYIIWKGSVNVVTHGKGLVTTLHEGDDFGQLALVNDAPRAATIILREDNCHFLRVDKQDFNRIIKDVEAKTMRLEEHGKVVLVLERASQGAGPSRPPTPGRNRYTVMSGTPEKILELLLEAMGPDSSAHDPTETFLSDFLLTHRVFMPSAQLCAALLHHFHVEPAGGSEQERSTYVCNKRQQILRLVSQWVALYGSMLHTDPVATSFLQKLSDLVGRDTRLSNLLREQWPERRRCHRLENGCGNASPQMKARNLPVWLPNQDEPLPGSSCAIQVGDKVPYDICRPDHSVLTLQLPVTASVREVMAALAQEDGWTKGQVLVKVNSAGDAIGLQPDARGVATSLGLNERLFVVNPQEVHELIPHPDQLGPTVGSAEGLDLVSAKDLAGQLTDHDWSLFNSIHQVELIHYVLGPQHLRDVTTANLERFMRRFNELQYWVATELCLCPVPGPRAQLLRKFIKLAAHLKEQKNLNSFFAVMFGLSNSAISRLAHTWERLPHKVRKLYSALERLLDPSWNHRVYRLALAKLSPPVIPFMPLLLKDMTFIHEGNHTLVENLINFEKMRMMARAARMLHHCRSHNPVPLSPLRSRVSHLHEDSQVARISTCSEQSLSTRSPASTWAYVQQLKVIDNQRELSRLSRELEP

For the compound `OC[C@H]1O[C@@H](OC/C=C/c2ccc(O)cc2)[C@H](O)[C@@H](O)[C@@H]1O`, the Potency result in experiment [1] and in experiment [2] was “inactive” in each case.

As to `C/C=C(\C)C(=O)O[C@H]1C=CC(=O)O[C@H]1/C=C/[C@@H](O)[C@H](C)O`, the values for the Potency in experiment [1] and in experiment [2] were 16.3 µM (active) and 5.78 µM (active), respectively.

Regarding `C/C1=C\CCC2=CC(OC2=O)C(C)(C)/C=C/C1=O` (stereo not drawn), the Potency is 6.49 µM (active) in experiment [1] and 2.9 µM (active) in experiment [2]. Regarding `Cc1nc(NC(=O)N2CCCC2C(N)=O)sc1-c1ccnc(C(C)(C)C(F)(F)F)c1` (stereo not drawn), the Potency in experiment [1] is 2.35 µM (active); in experiment [2], 2.63 µM (active).

Turning to `C=C1C(=O)OC2CC(C)=C(C(C)CCCOC(C)=O)C(OC(=O)CC(C)CC)C12` (stereo not drawn), the Potency in experiment [1] and in experiment [2] was 7.09 µM (active) each time. `C=C1C(=O)O[C@@H]2/C=C(\CO)CC/C=C(/C=O)C[C@@H](O)[C@@H]12`: the figures for the Potency in experiment [1] and in experiment [2] were 6.49 µM (active) and 4.09 µM (active), respectively.

As for `COC(=O)N1CC2(CC2)C[C@H](C(=O)NO)[C@H]1C(=O)N1CCN(c2ccccc2)CC1`, the Potency result in experiment [1] and in experiment [2] was “inactive” each time. For `CCC(C)(OC(C)=O)C(=O)O[C@H]1[C@H](OC(C)=O)[C@]2(CO)[C@H](O)[C@H](O)[C@]3(C)C(=CCC4[C@@]5(C)CC[C@H](O[C@@H]6O[C@H](C(=O)O)[C@@H](O)[C@H](O[C@@H]7OC[C@H](O)[C@H](O[C@@H]8OC[C@H](O)[C@H](O)[C@H]8O)[C@H]7O)[C@H]6O[C@@H]6O[C@H](CO)[C@@H](O)[C@H](O)[C@H]6O)C(C)(C)C5CC[C@]43C)[C@@H]2CC1(C)C` (stereo partly drawn), the Potency in experiment [2] was 2.44 µM (active). Take `C=C1CC[C@@H]2[C@](C)(CO)[C@H](O)CC[C@@]2(C)[C@@H]1CC(=O)C1=CCOC1=O`: the Potency entry in experiment [1] and in experiment [2] was “inactive” in each case. Take `C/C=C(/C)C(=O)O[C@H]1C=C(CO)C(=O)[C@H](OC(=O)/C(C)=C/CO)[C@H]1C(C)C`: the Potency in experiment [1] and in experiment [2] was 1.79 µM (active) each time.

In the case of `C=C1C(=O)O[C@H]2C1CCC(C)=C1C(=O)C=C(C)[C@@]12O` (stereo partly drawn), the Potency in experiment [1] is 20.5 µM (active); in experiment [2], 12.9 µM (active). On to `C=C1C(=O)OC2CC(C)C(CCC(C)O)=CCC12` (stereo not drawn), for which, in experiment [2], the Potency was 16.3 µM (active). For the compound `COC(CCc1ccc(O)cc1)CC(=O)CCc1ccc(O)cc1` (stereo not drawn), the values for the Potency in experiment [1] and in experiment [2] were 5.67 µM (active) and 8.98 µM (active), respectively. In the case of `C[C@@H]1O[C@@H](O[C@H]2[C@@H]3C=CO[C@@H](O[C@@H]4O[C@H](CO)[C@@H](O)[C@H](O)[C@H]4O)[C@@H]3[C@@]3(CO)O[C@@H]23)[C@H](O)[C@H](OC(=O)/C=C/c2ccccc2)[C@H]1O`, the Potency in experiment [2] is 5.41 µM (active).

Consider `CN(C)CCOC(C)(c1ccccc1)c1ccc(Cl)cc1` (stereo not drawn), for which the Potency in experiment [1] is 11.5 µM (active); in experiment [2] it was 10.3 µM (active). Turning to `CC(C)(C)C1CCN(C(=O)n2ncc(C(O)(c3ccccc3)c3ccccc3)n2)CC1`, the Potency in experiment [1] was 20.5 µM (active); in experiment [2], 11.5 µM (active). Regarding `CC(=O)[C@H]1CC[C@H]2[C@@H]3CC=C4C[C@@H](OS(=O)(=O)O)CC[C@]4(C)[C@H]3CC[C@]12C`, the Potency result in experiment [1] and in experiment [2] was “inactive” throughout. Also, the call in experiment [3] and in experiment [4] was inactive. `CC(=O)O[C@]1(C(C)=O)CC[C@H]2[C@@H]3CCC4=CC(=O)CCC4=C3[C@@H](c3ccc(N(C)C)cc3)C[C@@]21C`: the Potency in experiment [1] and in experiment [2] was 23 µM (active) in each case.

As to `C/C=C(\C)[C@@H]1C(C)=C[C@@H]2[C@H]([C@@H]1/C=C/C=C/C(=O)O)[C@@H](C)CC[C@@H]2O`, the Potency in experiment [1] was 5.05 µM (active); in experiment [2], 4.01 µM (active).

As to `Cc1cc(-c2nc3cc(F)ccc3s2)ccc1NC(=O)[C@@H](N)CCCCN`, the results for the Potency in experiment [1] and in experiment [2] were 5.25 µM (active) and 4.17 µM (active), respectively. As to `C=C1CC(=O)C2OC2(C)CC2OC(=O)C(=C)C2C(O)C1OC(=O)/C(C)=C\C` (stereo not drawn), the Potency in experiment [1] is 3.19 µM (active); in experiment [2], 2.01 µM (active). As to `CC(=O)O[C@H]1[C@@]2(O)C[C@H](C)[C@H](OC(=O)c3ccccc3)[C@@H]2[C@@H](OC(=O)CO)[C@]2(OC(C)=O)C[C@H]3C(=O)C(C)(C)C[C@@H]3[C@@]1(C)[C@H]2OC(C)=O`, in experiment [2], the Potency entry was “inactive”. For the compound `C=C[C@](C)(O)CC[C@H]1C(C)=CC(=O)[C@H]2C(C)(C)CCC[C@]12C`, in experiment [2], the Potency is 18.3 µM (active).
